From PubChem
KCNQ2 block: inhibitors of rat KCNQ2 potassium channel. O88943. CHO-K1 KCNQ2, FluxOR thallium flux, 20 min; active compounds read low. B-score at 10 µM. 1.1% of 310,000 active;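 active = fluorescence ratio B-score at most minus 3 library SDs, with starting brightness B-score within 2 library SDs, cut at about -5.5 in these data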
KCNQ2 pot: enhances the rat KCNQ2 potassium channel; B-score at 10 µM; O88943; 0.54% of 310,000 active; AID 2239; CHO-K1 KCNQ2, FluxOR thallium flux fluorescence; active compounds read high;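 active = fluorescence ratio B-score at least 3 SD of library B-scores, with initial fluorescence B-score within 3 of them, cut at about 5.3 in these data; same plate scores as AID 2156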;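 also: B-score of peak minus minimum over baseline fluorescence ratio after K+ and Tl+ stimulus; positive B-score means potentiation of KCNQ2 with more thallium influx and brighter signal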
Kir21 conf inh: confirmation of mouse Kir2.1 potassium channel inhibitors. shares compounds with KCNQ2 pot. Kir2.1-expressing cells, FluxOR thallium flux fluorescence; active compounds read low. Tl flux remaining, % of negative control (active compounds read low), % at 10 µM. 41% of 2,300 active. AID 2032;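 active = Primary-screen hit whose thallium flux fell at least 3 control SD below untreated wells in both duplicates, with normal baseline fluorescence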;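 also: 0% = blank wells without stimulus and 100% = stimulated no-compound controls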
HEK293 ctr: counter-screen for Kir2.1 inhibitors: effect in parental HEK293 cells; shares compounds with KCNQ2 pot; FluxOR thallium flux fluorescence; 0% = unstimulated blank wells; FluxOR signal as % of negative control (100 = no effect), % at 10 µM; 19% of 2,300 active; AID 2105;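 active = dye signal at least 3 control SD above or below untreated wells in both duplicates, raw fluorescence within 3, either direction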;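 also: percent is based on the flux ratio of peak minus minimum fluorescence over baseline F0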
CHO-K1 Tl ctr: alters thallium flux in parental CHO-K1 cells, KCNQ2 counter-screen. shares compounds with KCNQ2 pot. FluxOR thallium flux fluorescence; zero = vehicle mean+3SD, 100% = vehicle-minus-blank window. activity increase over 3SD of controls, % at 10 µM. 43% of 1,200 active. AID 2282;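 active = signal rise of at least 3 SD above the untreated control mean, in both duplicate wells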;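 also: counter screen of KCNQ2 potentiator hits so any rise reflects channel-independent effects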
KCNQ1 pot spec: human KCNQ1 counter-target activity of KCNQ2 potentiators | activation over 3SD threshold, % at 10 µM | CHO KCNQ1 stable, FluxOR thallium flux fluorescence; beyond 3SD, as % of vehicle-control signal | AID 2283 | 28% of 1,200 active | shares compounds with KCNQ2 pot;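 active = fluorescence ratio rise of at least 3 SD of vehicle wells above their mean, in both replicate wells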;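 also: 0% = vehicle mean plus 3 SD and 100% = vehicle minus unstimulated blank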
Target sequence (P51787 whole entry, looked up): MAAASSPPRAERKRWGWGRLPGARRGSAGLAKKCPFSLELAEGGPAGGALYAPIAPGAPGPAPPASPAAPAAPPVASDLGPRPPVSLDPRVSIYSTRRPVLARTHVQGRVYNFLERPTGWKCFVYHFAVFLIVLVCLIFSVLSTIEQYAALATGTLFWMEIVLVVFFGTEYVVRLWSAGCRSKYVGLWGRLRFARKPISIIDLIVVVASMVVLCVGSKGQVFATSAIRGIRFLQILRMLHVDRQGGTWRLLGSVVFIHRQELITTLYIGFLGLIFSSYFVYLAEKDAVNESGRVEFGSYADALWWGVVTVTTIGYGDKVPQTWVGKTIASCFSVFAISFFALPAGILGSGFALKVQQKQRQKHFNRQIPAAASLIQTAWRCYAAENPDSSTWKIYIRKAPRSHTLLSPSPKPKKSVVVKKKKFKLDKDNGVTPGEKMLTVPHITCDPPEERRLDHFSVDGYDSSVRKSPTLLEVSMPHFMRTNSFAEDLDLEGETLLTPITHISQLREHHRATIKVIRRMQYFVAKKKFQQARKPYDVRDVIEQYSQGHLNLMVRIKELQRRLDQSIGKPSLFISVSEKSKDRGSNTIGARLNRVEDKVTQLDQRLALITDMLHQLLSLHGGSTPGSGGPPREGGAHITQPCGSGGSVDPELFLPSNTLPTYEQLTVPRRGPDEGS
KCNQ2 pot confirm: rat KCNQ2 channel potentiator confirmation | shares compounds with KCNQ2 pot | potentiation, less the hit threshold, % at 10 µM | 68% of 1,200 active | CHO-KCNQ2 cells, FluxOR thallium flux fluorescence;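 active = fluorescence ratio rising 3 SD or more over the vehicle control mean in both replicates, plus primary screen hit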;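 also: peak minus minimum thallium fluorescence divided by baseline after K/Tl stimulus; 0% = vehicle mean plus 3 SD and 100% = vehicle minus unstimulated blank difference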
Kir21 spec: mouse Kir2.1 off-target activity of KCNQ2 potentiators | shares compounds with KCNQ2 pot | HEK293 Kir2.1, FluxOR thallium flux fluorescence | activity over 3SD threshold, % at 10 µM | 2% of 1,200 active | AID 2345;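 active = fluorescence ratio rise of at least 3 SD above the vehicle-control mean, seen in both replicates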;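 also: 0% = vehicle mean plus 3 SD and 100% = vehicle minus no-stimulus blank window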
KCNQ2 W236L pot: potentiates the retigabine-insensitive rat KCNQ2 W236L mutant channel | shares compounds with KCNQ2 pot | CHO KCNQ2-W236L, automated patch clamp current | current increase over 3SD of negative controls (%), active compounds read high, % at 25 µM | 10% of 940 active | AID 2558;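 active = current increase at least 3 SD of the untreated controls above them in both duplicate recordings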
Numbers without * were called inactive; i = inactive; x = no result shown; ! = not active in a repeat. In the library only some 1.6% were active in any assay of this set; here they are far more common.

SMILES	KCNQ2 block	KCNQ2 pot	Kir21 conf inh	HEK293 ctr	others
C/C(=N\NC(N)=S)c1ccccc1	i	x	x	x
Cc1ccc2c(c1)C1CC(C)(O2)N(c2cccc(C(=O)N3CCN(c4ccccn4)CC3)c2)C(=O)N1 (stereo not drawn)	i	x	x	x
Cc1ccc2[nH]c3c(N4CCN(Cc5ccccc5)CC4)ncnc3c2c1	i	x	x	x
O=C(C[n+]1ccccc1)N/N=C/c1c(F)cccc1Cl	i	0.01	x	x
CN(Cc1cccc(F)c1)C(=O)CNS(=O)(=O)c1ccc2ccccc2c1	i	x	x	x
CC(C)Oc1ccc(C(=O)NC2CCCCC2)cc1	i	x	x	x
CC(=O)NN(O)C1N(C)C(=O)N(Cc2ccccc2)C1(C)C (stereo not drawn)	i	x	x	x
CN(C)S(=O)(=O)c1cc(NC(=O)CSc2nn(-c3ccc(Cl)cc3)c(=S)s2)ccc1Cl	i	x	x	x
Oc1c(Br)cc(Br)cc1C=NCc1ccccc1	i	x	x	x
C[C@@H](C(=O)NCCc1ccccc1F)N1C(=O)N2CCc3c([nH]c4ccccc34)[C@@]2(C)C1=O	i	x	x	x
COc1ccc(C2NC(=O)NC(C)=C2C(=O)OCC2CCCCC2)cc1OC (stereo not drawn)	i	2.86	x	x
CCCCOC(=O)Cn1c(=O)n(CC(=O)OCCCC)c2ccccc21	i	x	i	i
CS(=O)(=O)N(Cc1ccccc1)c1ccc(C(=O)Nc2ccc(C(N)=O)cc2)cc1	i	x	i	i
O=C(CSc1nc2ccccc2nc1N1CCOCC1)N1CCN(c2ccccc2)CC1	i	0.21	x	x
OC(Cn1cnnc1)c1ccccc1 (stereo not drawn)	i	0.16	x	x
Cc1ccc(N2C(=O)CC(N3CCN(c4ccccn4)CC3)C2=O)cc1 (stereo not drawn)	i	x	x	x
OCC[C@H]1C[C@@H](O)[C@H](O)[C@@]2(CCCCO2)O1	i	1.37	x	x
CS(=O)(=O)c1ccc(-c2nnc(NC(=O)c3ccco3)o2)cc1	i	0.06	x	x
O=C(Nc1ccncc1)C1CC1c1ccccc1 (stereo not drawn)	i	0.89	x	x
S=c1[nH]cnc2scc(-c3ccc(Cl)cc3)c12	i	9.61*	i	142.5%*	CHO-K1 Tl ctr=-5.0;KCNQ1 pot spec=-4.3;KCNQ2 pot confirm=13.5*;Kir21 spec=-31.4;KCNQ2 W236L pot=i
COc1ccc(CNC(=O)CN(C)Cc2ccc(SC)cc2)cc1	i	x	i	i
Cc1cc(C(=O)CCl)c(C)n1-c1c(C)n(C)n(-c2ccccc2)c1=O	i	x	x	x
O=C(COC(=O)c1cc([N+](=O)[O-])ccc1N1CCOCC1)NCc1ccc(Cl)cc1Cl	i	x	x	x
Cc1cc(C(=O)N(C)Cc2c(F)cccc2Cl)c2ccccc2n1	i	2.57	x	x
O=C(NC(=S)Nc1cccc(NC(=S)NC(=O)c2ccco2)n1)c1ccco1	i	x	x	x
SMILES	KCNQ2 block	KCNQ2 pot	Kir21 conf inh	HEK293 ctr	others
CC(CCCN(C)C)C(Cc1ccccc1)c1ccccc1 (stereo not drawn)	i	x	47.5%*	i
COc1cc(CN(C)CCc2ccccc2)ccc1OCc1ccccc1	i	x	16.5%*	i
Clc1ccc2nsnc2c1NC1=NCCN1	i	0.44	x	x
COc1ccccc1CC(=O)NC1CCCCCC1	i	1.85	x	x
Cc1ccc(C)c(NC(=O)CN(C)C(=O)COc2cccc3c2OC(C)(C)C3)c1	i	x	x	x
Cc1ccccc1CSc1nnc(-c2ccco2)n1Cc1ccco1	i	x	50.0%*	i
CC1=C(C(=O)N2CCOCC2)C(c2c(F)cccc2F)NC(=O)N1 (stereo not drawn)	i	0.55	x	x
CCC(CC)C(=O)N1c2ccc(F)cc2CCC1C (stereo not drawn)	i	x	x	x
Cc1ccccc1NC(=S)NC(=O)c1cc(-c2ccccc2)nc2ccccc12	i	6.21*	i	i	CHO-K1 Tl ctr=-10.9;KCNQ1 pot spec=8.8*;KCNQ2 pot confirm=-21.8;Kir21 spec=-18.4
COc1ccccc1OCC(=O)NCCNC(=O)COc1ccccc1OC	i	x	x	x
CC(CCN1C(Nc2ccccc2)=NC[C@@H]1Cc1ccccc1)c1ccccc1 (stereo partly drawn)	i	x	46.0%*	128.5%*
COc1ccc(C(=O)CCc2ccccc2)c(O)c1	i	x	x	x
O=C(NC(=S)N1CCN(c2nc(-c3ccccc3)cs2)CC1)c1cncc(Br)c1	i	16.7*	i	247.0%*	CHO-K1 Tl ctr=-10.8;KCNQ1 pot spec=-14.3;KCNQ2 pot confirm=18.1*;Kir21 spec=-26.2;KCNQ2 W236L pot=i
O=C(Nc1cc(C(F)(F)F)ccc1Cl)C(Sc1ccccn1)c1ccccc1 (stereo not drawn)	i	x	x	x
CN1CCN(CCCNC(=O)c2ccc(CSCc3cccc(Cl)c3)o2)CC1	i	1.18	x	x
COc1ccc2cc(CN(Cc3ccco3)Cc3nnnn3C3CCCCC3)c(=O)[nH]c2c1	i	2.47	x	x
CC(NC(=O)C1CCN(S(=O)(=O)c2ccc(Br)s2)CC1)c1ccccc1 (stereo not drawn)	i	6.85*	i	i	CHO-K1 Tl ctr=5.4*;KCNQ1 pot spec=-18.8;KCNQ2 pot confirm=14.1*;Kir21 spec=-25.1;KCNQ2 W236L pot=i
O=C(O)c1cc(NN=C2c3ccccc3-c3ccccc32)ccc1Cl	i	9.15*	i	i	CHO-K1 Tl ctr=51.1*;KCNQ1 pot spec=-14.5;KCNQ2 pot confirm=51.2*;Kir21 spec=-44.3;KCNQ2 W236L pot=21.9%*
Cc1ccc(C(=O)CCS(=O)(=O)c2ccc(Br)cc2)cc1	i	x	x	x
CN1C2C(Br)CCCCN2c2ccc(F)cc2S1(=O)=O (stereo not drawn)	i	0.51	x	x
COc1cccc(C(=O)NC(C)c2cccc3ccccc23)c1OC (stereo not drawn)	i	x	x	x
O=S(=O)(Nc1cccc(-c2nc3cccnc3s2)c1)c1ccc2c(c1)CCCC2	i	x	x	x
CSc1ncccc1C(=O)NC1CCCc2c1cnn2-c1ccc(C)c(C)c1 (stereo not drawn)	i	0.54	x	x
COc1ccc(S(=O)(=O)Nc2cc(S(=O)(=O)c3ccccc3)c(O)cc2C)cc1	i	0.29	x	x
O=C(O)COc1ccccc1/C=N/NC(=O)CSc1nc2ccccc2n1Cc1ccccc1Cl	i	2.33	i	73.0%*
Fc1ccc([C@@H]2CCNC[C@H]2COc2ccc3c(c2)OCO3)cc1	-6.01*!	-6.01	34.5%*	i
O=C(O)c1ccn2c(C(=O)c3ccc(Cl)cc3)c(-c3ccccc3)cc2c1	i	8.45*	i	i	CHO-K1 Tl ctr=-6.5;KCNQ1 pot spec=-11.3;KCNQ2 pot confirm=15.5*;Kir21 spec=-25.0;KCNQ2 W236L pot=i
COc1cc(OC)c(-c2noc(C(=O)OC(C)(C)C)c2C(=O)OC(C)(C)C)c(OC)c1	i	x	x	x
Cc1ccc(C(=O)NC2(O)C(=O)c3ccccc3C2=O)cc1C	i	5.69*	i	i	CHO-K1 Tl ctr=-24.6;KCNQ1 pot spec=-12.7;KCNQ2 pot confirm=-6.3;Kir21 spec=-36.0;KCNQ2 W236L pot=21.6%*
O=c1c2cc(Br)ccc2nc(-c2cccc(C(F)(F)F)c2)n1O	i	27.7*	i	611.0%*	CHO-K1 Tl ctr=-11.5;KCNQ1 pot spec=-12.6;KCNQ2 pot confirm=92.2*;Kir21 spec=13.8*;KCNQ2 W236L pot=i
